The results in this text go back to PubChem BioAssay (NCATS).

Assay [1] has as its target Lysosomal acid glucosylceramidase (Homo sapiens) (UniProt P04062). As to the kind of experiment: Glucocerebrosidase-p2 (AID 348; in the data active means potency below about 10 µM; further: potency means the concentration at half of the fitted maximal effect). Particulars: purified GBA, blue fluorogenic substrate, 40 min. In outline: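 Compounds titrated from 0.6 nM upwards against 0.2 nM enzyme in pH 5.9 citric acid/KH2PO4, taurocholate, tween-20; blue fluorogenic substrate 80 uM, 40 min room temperature, stopped and read Ex 365/Em 440 for AC50.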

Assay [2] can be described thus: AP1 Signaling Pathway (AID 357).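 Further: ME-180 reporter cells stimulated with EGF at its EC50 level; on the % scale 0 is the no-effect control and ±100 the full control effect.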 Particulars: ME-180 AP-1-bla reporter, EGF-induced, beta-lactamase ratio, 5 h; at 7.69 µM (top of the series) unless noted. In outline:
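In this screen, ME-180 cells in Opti-MEM with 0.5% dialyzed FBS received EC50 EGF and compound titrations for 5 h. AP-1 reporter beta-lactamase was detected via CCF4 ratio, giving AC50 for positive and negative modulators.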

For assay [3], the target named is Cytochrome P450 1A2 (Homo sapiens) (UniProt P05177). As to the kind of experiment: p450-cyp1a2 (AID 410; calls by dose curve). The following applies: recombinant CYP1A2, luciferin-ME demethylation, luminescence; series mostly up to 57 µM. In outline: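 Inhibition was calculated relative to 57 uM furafylline (full inhibition). The reaction used human CYP1A2 at 20nM with Luciferin-ME at its Km, 100uM, driven by an NADPH-regenerating system for 60 min at room temperature.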
Cytochrome P450 1A2 (Homo sapiens), sequence (P05177 whole entry, looked up): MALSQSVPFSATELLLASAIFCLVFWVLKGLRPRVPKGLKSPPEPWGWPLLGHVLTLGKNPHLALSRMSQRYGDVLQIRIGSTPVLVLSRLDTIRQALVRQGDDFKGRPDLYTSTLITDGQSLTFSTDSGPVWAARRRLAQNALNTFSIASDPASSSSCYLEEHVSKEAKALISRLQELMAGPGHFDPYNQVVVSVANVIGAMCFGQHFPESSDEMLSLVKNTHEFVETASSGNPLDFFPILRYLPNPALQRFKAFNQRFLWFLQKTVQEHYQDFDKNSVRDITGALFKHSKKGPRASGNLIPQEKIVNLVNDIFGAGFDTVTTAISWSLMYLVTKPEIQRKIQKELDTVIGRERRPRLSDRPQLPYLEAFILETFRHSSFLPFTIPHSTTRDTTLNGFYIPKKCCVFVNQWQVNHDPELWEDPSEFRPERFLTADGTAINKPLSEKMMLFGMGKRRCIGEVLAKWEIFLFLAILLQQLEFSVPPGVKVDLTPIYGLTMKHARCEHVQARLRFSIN

Assay [4] is described as follows: Stat Signaling Pathway (AID 446).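 Further: ME-180 cervical cancer cells given 40 pM IL-6 alongside compound; SIE-controlled beta-lactamase reporter measured as 460/530 nm FRET emission ratio; on the % scale 0 is the no-effect control and ±100 the full control effect.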 The following applies: ME-180 SIE beta-lactamase reporter, IL-6 stimulated, 5 h; at 7.69 µM (top of the series) unless noted. In outline: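 Reporter line: ME-180 cervical carcinoma, SIE-beta-lactamase. Treatment: compound with 40 pM IL-6, 5 hrs, 37 C, in low-serum OPTI-MEM with 10 mM HEPES pH 7.3. Detection: 460/530 nm fluorescence.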

The target in assay [5] is Glucocorticoid receptor (Homo sapiens) (UniProt P04150). In words: GR-EFC Redistribution (AID 451; calls by dose curve; further: potency means the concentration at half of the fitted maximal effect). The following applies: CHO-K1 GR-EFC translocation, beta-gal luminescence, 2 h. In outline:
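CHO-K1 cells expressing nuclear EA and GR-ED fragments of b-gal; compounds titrated up to 46 uM final, 2 h at 37 C. GR nuclear translocation read as complemented b-gal luminescence after 1 h RT detection.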

Assay [6] concerns the target Mitogen-activated protein kinase 10 (Mus musculus) (UniProt Q61831). In words: JNK3 AlphaScreen Assay (AID 530).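 Further: kinase came from lysate of stimulated human HepG2 cells; signal reports phosphorylation of biotinylated GST-cJun 1-79 at Ser73 with 10 µM ATP; on the % scale 0 is the no-effect control and ±100 the full control effect.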 Particulars: JNK3 lysate, c-Jun phosphorylation; series mostly up to 57.1 µM. The procedure, abridged:
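qHTS format: compounds tested as titrations against IL-1beta/TNF-alpha-activated HepG2 lysate JNK3 with biotin-GST-cJun substrate and 10 uM ATP at room temperature. Loss of anti-phospho-cJun AlphaScreen signal indicates inhibition.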
For orientation: In Alpha technology, singlet oxygen from a donor bead excites a nearby acceptor bead.

The target in assay [7] is 3',5'-cyclic-AMP phosphodiesterase 4B (Homo sapiens) (UniProt Q07343). In words: qHTS Assay for Inhibitors of PDE-IV (AID 607; active means well fitted activation curve with a large enough effect in the main read-out, with a control signal flat, not every such curve was filed as active; further: % of control where 0% means no effect). The following applies: HEK293 ACTOne CNG channel cells, membrane potential fluorescence; series mostly up to 22.9 µM. In outline: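 Cell-based read-out of cAMP via a modified cyclic nucleotide-gated channel and membrane potential dye (535/590 nm) in HEK293 cells expressing PDE4 endogenously. Compounds tested up to 22.9 uM final; 100 uM RO 20-1724 reference.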
3',5'-cyclic-AMP phosphodiesterase 4B (Homo sapiens), sequence (Q07343 whole entry, looked up): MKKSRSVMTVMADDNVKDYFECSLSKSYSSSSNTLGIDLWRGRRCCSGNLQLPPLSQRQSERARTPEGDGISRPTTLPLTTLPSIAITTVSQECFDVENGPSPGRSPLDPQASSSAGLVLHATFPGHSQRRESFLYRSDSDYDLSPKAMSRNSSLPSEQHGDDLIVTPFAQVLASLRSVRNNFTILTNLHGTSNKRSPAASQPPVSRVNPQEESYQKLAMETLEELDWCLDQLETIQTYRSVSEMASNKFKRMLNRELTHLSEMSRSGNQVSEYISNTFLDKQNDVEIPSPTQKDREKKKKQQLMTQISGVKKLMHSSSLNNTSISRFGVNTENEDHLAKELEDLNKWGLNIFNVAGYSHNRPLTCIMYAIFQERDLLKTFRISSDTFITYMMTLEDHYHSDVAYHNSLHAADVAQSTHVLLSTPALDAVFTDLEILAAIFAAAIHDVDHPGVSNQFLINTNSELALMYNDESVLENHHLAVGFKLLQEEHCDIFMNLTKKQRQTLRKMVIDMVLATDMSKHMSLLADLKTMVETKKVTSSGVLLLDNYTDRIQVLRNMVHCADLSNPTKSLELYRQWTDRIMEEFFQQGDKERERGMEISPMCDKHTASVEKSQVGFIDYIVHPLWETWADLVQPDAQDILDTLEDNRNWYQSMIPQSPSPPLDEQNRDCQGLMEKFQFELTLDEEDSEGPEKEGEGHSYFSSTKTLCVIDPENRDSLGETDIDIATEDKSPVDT
In general terms: qHTS replaces the single test concentration by a dilution series.

The target of assay [8] is Cytochrome P450 3A4 (Homo sapiens) (UniProt P08684). In words: qHTS Assay for Activators of Cytochrome P450 3A4 (AID 885; active means well fitted curve in the direction sought with a large enough effect; an effect the other way counts as inactive or inconclusive; further: nearly all actives have a fitted effect of over 65% in size). The following applies: recombinant CYP3A4, Luciferin-PPXE luminescence, 60 min; series mostly up to 57.1 µM. In outline:
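Signal was normalized against complete inhibition by 57 uM ketoconazole. The reaction used 20nM CYP3A4 with 25uM Luciferin-PPXE, 10-min compound preincubation and a 60-min NADPH-supported step at RT.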

A short description of assay [9]: qHTS Assay for Lipid Storage Modulators (AID 1519; calls by dose curve). Particulars: Drosophila S3 cells, BODIPY lipid droplet/cell ratio, laser cytometry, cells loaded with oleic acid; for activity change, negative = inhibition: at 57.5 µM (top of the series). In outline:
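Cells seeded at 5,000 per well were treated with compounds over a concentration series and loaded with oleic acid (400 uM, as added). Lipid droplet fluorescence (488 nm excitation, 500-530 nm channel) was read by laser-scanning cytometry and normalized to 20 uM Triacsin C.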

The nature of assay [10]: Primary qHTS for small molecule stabilizers of the endoplasmic reticulum resident proteome: Secreted ER Calcium Modulated Protein (SERCaMP) assay (AID 1508630; active means well fitted curve in the direction sought with a large enough effect; an effect the other way counts as inactive or inconclusive; further: on the % scale 0 is the no-effect control and ±100 the full control effect). The following applies: SH-SY5Y GLuc-SERCaMP (Gaussia luciferase released on ER calcium loss) secretion, thapsigargin, luminescence; series mostly up to 38.4 µM. In outline: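 GLuc-SERCaMP-expressing SH-SY5Y cells, pretreated 16 h with compound, are challenged with thapsigargin to empty ER calcium stores; after 4 h, coelenterazine is added directly to the medium and luminescence is imaged.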

Assay [11] concerns the target Cytochrome P450 2D6 (Homo sapiens) (UniProt P10635). As to the kind of experiment: qHTS Assay for Inhibitors and Substrates of Cytochrome P450 2D6 (AID 891; active means well fitted curve in the direction sought with a large enough effect; an effect the other way counts as inactive or inconclusive; further: potency means the concentration at half of the fitted maximal effect; nearly all actives have a fitted effect of over 60% in size). The following applies: recombinant CYP2D6, luciferin-ME EGE luminescence; series mostly up to 57.1 µM. The procedure, abridged:
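Human CYP2D6 (5 nM) with 30 uM Luciferin-ME EGE (at Km) in 100 mM KPO4, compound preincubated 10 min, then NADPH regeneration system for 60 min at room temperature. Luciferin read by luminescence; normalized to 1.43 uM quinidine.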

Assay [12] can be described thus: NFAT Signaling Pathway (AID 444). The following applies: Jurkat NFAT-bla M1, carbachol, beta-lactamase ratio, 5 h; at 7.69 µM (top of the series) unless noted. The procedure, abridged:
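Jurkat cells with NFAT-driven β-lactamase reporter and co-expressed M1 receptor, stimulated with carbachol (final 1 uM, ~EC50), compound titration, 5 h at 37 °C. CCF4 loaded 1 h at RT; 460/530 nm ratio gave %activity and AC50.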

Assay [13] concerns the target Glucocorticoid receptor (Homo sapiens) (UniProt P04150). In words: GR-GFP Redistribution (AID 450;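 active means compounds whose dose series gives a full or clear partial fitted curve of increased nuclear translocation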; further: potency means the concentration at half of the fitted maximal effect). Particulars: U2OS GR-GFP nuclear translocation, laser cytometry, 2 h.
Assay [14] can be described thus: Confirmation and Secondary Assay for Modulators of Hemoglobin Beta Chain Splicing at IVS2 654 locus (AID 910; active means well fitted curve in the direction sought with a large enough effect; an effect the other way counts as inactive or inconclusive;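 further: HeLa cells stably carrying EGFP split by mutant beta-globin IVS2-654 intron; % of control where 0% means no effect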). The following applies: HeLa EGFP-654 splicing reporter, GFP fluorescence, 48 h; series mostly up to 38.3 µM. The procedure, abridged: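 HeLa cells stably expressing EGFP interrupted by β-globin IVS2-654 intron, seeded overnight in Opti-MEM/2% FCS, then treated 2 days at 37 °C. Restored splicing read as total peak GFP intensity per well by laser scanning cytometry (488 nm excitation, 500–520 nm emission); 500 nM antisense PNA as control.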

A short description of assay [15]: Confirmation and Secondary Assay for Modulators of Hemoglobin Beta Chain Splicing at IVS2 705 locus (AID 930; active means well fitted curve in the direction sought with a large enough effect; an effect the other way counts as inactive or inconclusive; further: % of control where 0% means no effect). Particulars: HeLa EGFP-705 splicing reporter, GFP fluorescence, 48 h; series mostly up to 38.3 µM. In outline: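 HeLa cells stably carrying EGFP interrupted by mutant beta-globin intron 2 (IVS2-705) treated 2 days at 37C with compound; 500 nM antisense PNA as control. Correct splicing read as total peak GFP intensity per well by laser-scanning cytometry.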

For assay [16], the target named is Ubiquitin carboxyl-terminal hydrolase 1 (Homo sapiens) (UniProt O94782). In words: Inhibitors of USP1/UAF1: Pilot qHTS (AID 504865; active means well fitted curve in the direction sought with a large enough effect; an effect the other way counts as inactive or inconclusive;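 further: rhodamine fluorescence freed from ubiquitin-rhodamine substrate followed over time; top concentration of the series differs between compounds; on the % scale 0 is the no-effect control and ±100 the full control effect; nearly all actives have a fitted effect of over 35% in size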). Particulars: purified USP1/UAF1, Ub-rhodamine cleavage fluorescence; series mostly up to 54.9 µM. In outline:
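USP1/UAF1 complex (1nM) preincubated with compound 15 min at room temperature, then Ub-Rho substrate (150nM final) added. Fluorescence read kinetically at 480/540 nm, 6 reads every 60 seconds. Buffer: 50mM HEPES pH 7.8, 0.5mM EDTA, 0.1 mg/ml BSA, 1mM TCEP, 0.01% Tween-20.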

The mark [17] stands for this setting: measured here: cell count channel max response.
Where [18] appears, read: measured here: lipid channel max response.

Results filed as inconclusive are left out. The source made the active and inactive calls. Unless noted, the call rests on the fitted dose curve; in most records, active means well fitted curve in either direction with a large enough effect (not every such curve was filed as active); inconclusive means small, poorly fitted or top-dose-only effect, or another doubt; inactive means flat fitted curve, though single readings scatter. Bounds are passed on as bounds.

Lysosomal acid glucosylceramidase (Homo sapiens), sequence (P04062 whole entry, looked up): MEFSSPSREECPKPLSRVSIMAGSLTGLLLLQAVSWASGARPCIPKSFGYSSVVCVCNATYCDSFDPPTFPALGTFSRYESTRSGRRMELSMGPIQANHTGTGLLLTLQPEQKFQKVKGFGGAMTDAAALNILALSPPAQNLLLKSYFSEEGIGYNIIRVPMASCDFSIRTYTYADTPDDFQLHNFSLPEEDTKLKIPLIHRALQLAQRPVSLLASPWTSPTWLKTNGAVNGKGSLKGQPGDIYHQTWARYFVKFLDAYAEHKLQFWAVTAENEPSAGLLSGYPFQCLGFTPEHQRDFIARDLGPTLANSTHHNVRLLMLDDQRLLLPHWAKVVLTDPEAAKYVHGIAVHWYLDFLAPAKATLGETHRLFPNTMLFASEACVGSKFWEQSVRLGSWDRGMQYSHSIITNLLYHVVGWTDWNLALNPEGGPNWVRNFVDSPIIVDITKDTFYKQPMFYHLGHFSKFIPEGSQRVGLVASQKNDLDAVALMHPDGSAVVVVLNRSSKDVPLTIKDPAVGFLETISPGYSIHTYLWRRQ
Glucocorticoid receptor (Homo sapiens), sequence (P04150 whole entry, looked up, the tested form may be a part): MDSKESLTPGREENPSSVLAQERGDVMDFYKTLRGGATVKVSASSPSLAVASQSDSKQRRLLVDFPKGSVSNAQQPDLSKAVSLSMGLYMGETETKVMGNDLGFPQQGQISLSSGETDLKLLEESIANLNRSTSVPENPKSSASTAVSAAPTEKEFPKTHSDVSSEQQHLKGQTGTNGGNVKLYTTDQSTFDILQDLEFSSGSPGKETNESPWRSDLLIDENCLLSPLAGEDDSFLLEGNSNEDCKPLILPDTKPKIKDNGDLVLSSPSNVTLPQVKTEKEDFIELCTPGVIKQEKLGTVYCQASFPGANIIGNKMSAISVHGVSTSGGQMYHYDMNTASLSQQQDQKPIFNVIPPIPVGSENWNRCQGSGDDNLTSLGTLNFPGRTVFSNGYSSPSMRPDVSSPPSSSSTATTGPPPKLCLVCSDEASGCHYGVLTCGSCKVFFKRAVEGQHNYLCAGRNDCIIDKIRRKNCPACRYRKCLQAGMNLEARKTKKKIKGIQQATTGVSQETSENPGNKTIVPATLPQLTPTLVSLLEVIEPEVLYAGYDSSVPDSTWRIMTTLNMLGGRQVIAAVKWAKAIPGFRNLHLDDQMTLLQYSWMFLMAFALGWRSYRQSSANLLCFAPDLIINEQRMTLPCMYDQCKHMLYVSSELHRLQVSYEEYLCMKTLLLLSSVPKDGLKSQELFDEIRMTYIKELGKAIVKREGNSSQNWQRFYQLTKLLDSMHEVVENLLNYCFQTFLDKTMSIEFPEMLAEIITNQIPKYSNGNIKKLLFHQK
Cytochrome P450 3A4 (Homo sapiens), sequence (P08684 whole entry, looked up): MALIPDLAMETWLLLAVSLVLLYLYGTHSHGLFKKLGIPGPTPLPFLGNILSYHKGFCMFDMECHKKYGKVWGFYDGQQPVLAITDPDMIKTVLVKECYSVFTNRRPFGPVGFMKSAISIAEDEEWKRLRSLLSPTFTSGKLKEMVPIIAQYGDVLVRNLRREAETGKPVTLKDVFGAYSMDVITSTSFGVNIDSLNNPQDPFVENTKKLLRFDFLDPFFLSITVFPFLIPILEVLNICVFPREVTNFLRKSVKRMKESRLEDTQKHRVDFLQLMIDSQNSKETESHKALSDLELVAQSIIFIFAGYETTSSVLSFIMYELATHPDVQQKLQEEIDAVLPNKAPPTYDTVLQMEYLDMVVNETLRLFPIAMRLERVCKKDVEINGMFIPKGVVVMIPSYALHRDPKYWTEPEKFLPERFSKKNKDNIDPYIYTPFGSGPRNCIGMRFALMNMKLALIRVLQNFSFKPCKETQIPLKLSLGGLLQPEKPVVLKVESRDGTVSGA
Cytochrome P450 2D6 (Homo sapiens), sequence (P10635 whole entry, looked up): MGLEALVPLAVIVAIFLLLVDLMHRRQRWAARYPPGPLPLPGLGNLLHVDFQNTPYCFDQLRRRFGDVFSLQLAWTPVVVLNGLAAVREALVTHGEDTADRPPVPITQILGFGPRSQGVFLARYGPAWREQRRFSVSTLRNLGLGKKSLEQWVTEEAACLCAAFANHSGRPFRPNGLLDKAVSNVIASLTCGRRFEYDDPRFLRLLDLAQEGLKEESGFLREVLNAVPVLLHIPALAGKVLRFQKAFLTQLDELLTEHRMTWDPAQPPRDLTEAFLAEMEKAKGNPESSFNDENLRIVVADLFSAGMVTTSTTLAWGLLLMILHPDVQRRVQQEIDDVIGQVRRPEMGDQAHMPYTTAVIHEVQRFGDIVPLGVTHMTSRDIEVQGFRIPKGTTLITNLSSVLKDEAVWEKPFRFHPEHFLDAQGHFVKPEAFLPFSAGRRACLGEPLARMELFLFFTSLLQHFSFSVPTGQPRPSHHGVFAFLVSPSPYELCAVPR
Ubiquitin carboxyl-terminal hydrolase 1 (Homo sapiens), sequence (O94782 whole entry, looked up): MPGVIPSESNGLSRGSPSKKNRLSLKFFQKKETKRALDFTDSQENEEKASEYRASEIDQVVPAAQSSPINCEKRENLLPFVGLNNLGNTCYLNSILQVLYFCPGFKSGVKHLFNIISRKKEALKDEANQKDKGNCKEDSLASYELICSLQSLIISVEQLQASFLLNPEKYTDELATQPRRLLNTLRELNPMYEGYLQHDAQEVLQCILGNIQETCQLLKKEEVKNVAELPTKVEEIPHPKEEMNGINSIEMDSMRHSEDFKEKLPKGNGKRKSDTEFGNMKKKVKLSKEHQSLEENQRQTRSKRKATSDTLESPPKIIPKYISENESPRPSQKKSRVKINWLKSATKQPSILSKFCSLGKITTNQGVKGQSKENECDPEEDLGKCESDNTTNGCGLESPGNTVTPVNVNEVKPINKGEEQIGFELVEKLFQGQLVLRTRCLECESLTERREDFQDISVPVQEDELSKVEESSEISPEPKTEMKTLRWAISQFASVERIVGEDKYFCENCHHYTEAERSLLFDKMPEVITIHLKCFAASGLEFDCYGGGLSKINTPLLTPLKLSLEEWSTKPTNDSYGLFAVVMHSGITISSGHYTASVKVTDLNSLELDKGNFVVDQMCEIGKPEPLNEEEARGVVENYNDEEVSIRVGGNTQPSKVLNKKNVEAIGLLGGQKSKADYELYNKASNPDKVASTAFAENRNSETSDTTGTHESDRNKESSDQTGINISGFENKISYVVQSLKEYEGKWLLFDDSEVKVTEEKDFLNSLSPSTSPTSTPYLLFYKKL

Regarding `O=C(c1cc(C(F)(F)F)cc(C(F)(F)F)c1)N1CCC[C@@]2(CCN(c3ccccc3)C2)C1`, the Potency in assay [1] was > 11.4 µM (inactive); in assay [5], > 46 µM (inactive). For the same molecule, the activity change, negative = inhibition is 0.763% (inactive) in assay [2] and -3.81% (inactive) in assay [9]. The Potency entry in assay [3], in [6], in [7] and in assay [8] was “inactive” in each case. Moreover, the activity, negative = inhibition in [4] is 2.5% (inactive). Besides, the max response in assay [9] (setting [17]) and in [9] (setting [18]) was 10.6% each time. The outcome in assay [10] was inactive.
Turning to `COC(=O)N1CCC2(CCCN(Cc3ccc(C#N)cc3)C2)CC1`, the Potency in assay [1] is > 11.4 µM (inactive); in assay [5], > 46 µM (inactive); in assay [11], 0.316 µM (active). In addition, the activity change, negative = inhibition in [2] is -3.68% (inactive); in [9] it was -1.17% (inactive). The Potency entry in assay [3], in assay [6], in assay [7] and in assay [8] was “inactive” throughout. Also, the activity, negative = inhibition in assay [4] was -2.36% (inactive). The results for the max response in assay [9] (setting [17]) and in [9] (setting [18]) were 13.4% and 12.9%, respectively. Besides, in assay [10], the result was inactive.
Consider `CC(C)CN1CCCC2(CCN(C(=O)c3csnn3)CC2)C1`, for which the Potency in [1] was > 11.4 µM (inactive); in [5], > 46 µM (inactive); in assay [11] it was 5.01 µM (active). Further, the activity change, negative = inhibition was 1.87% (inactive) in assay [2] and 2.3% (inactive) in assay [9]. Moreover, the Potency result in assay [3], in assay [6], in assay [7] and in assay [8] was “inactive” throughout. Moreover, the activity, negative = inhibition in assay [4] is -5.65% (inactive). Also, the max response in [9] (setting [17]) worked out at 15.1%; in [9] (setting [18]), 21%. In addition, in assay [10], the outcome was inactive.
Regarding `COc1ccc(CNc2ncncc2-c2ccccc2Cl)c(OC)c1`, the Potency in assay [1] was > 11.4 µM (inactive); in assay [13], > 46 µM (inactive); in assay [5] it was > 46 µM (inactive). Moreover, the results for the activity change, negative = inhibition in assay [2], in [12] and in assay [9] were -16.1% (inactive), -7% (inactive) and 5.27% (inactive), respectively. In addition, in assay [4], the activity, negative = inhibition was 15.1% (inactive). For the same molecule, the Potency entry in [6], in [7], in assay [14] and in assay [16] was “inactive” each time. Besides, the result in assay [15] and in assay [10] was inactive. Further, the max response in assay [9] (setting [17]) was -5%; in [9] (setting [18]), 2.12%.
In the case of `Cn1cccc1C(=O)N1CCC2(CCN(C(=O)Nc3cccc(C#N)c3)CC2)CC1`, the Potency in [1] is > 11.4 µM (inactive); in [5], > 46 µM (inactive). Besides, the activity change, negative = inhibition in [2] is -16.2% (inactive); in [12], 8.67% (inactive); in assay [9], 4.21% (inactive). The activity, negative = inhibition in [4] was -3.46% (inactive). The Potency entry in [6] and in assay [7] was “inactive” in each case. In addition, the max response in assay [9] (setting [17]) amounted to 4.21%; in assay [9] (setting [18]), 11.6%. Further, in [10], the outcome was inactive.
